Results from PubChem BioAssay.
A number with no mark means an inactive call. How the calls were made is not given here.

target: Pantothenate synthetase (Mycobacterium tuberculosis (strain ATCC 25618 / H37Rv)) (UniProt P9WIL5); experiment: Coupled enzyme confirmation of inhibitors against recombinant Mtb PanC (AID 375); conditions: coupled enzyme assay; at 10 µM, active compounds read high;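 further: 0% = full reaction with vehicle and 100% = no enzyme background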
Sequence (P9WIL5 whole entry, looked up): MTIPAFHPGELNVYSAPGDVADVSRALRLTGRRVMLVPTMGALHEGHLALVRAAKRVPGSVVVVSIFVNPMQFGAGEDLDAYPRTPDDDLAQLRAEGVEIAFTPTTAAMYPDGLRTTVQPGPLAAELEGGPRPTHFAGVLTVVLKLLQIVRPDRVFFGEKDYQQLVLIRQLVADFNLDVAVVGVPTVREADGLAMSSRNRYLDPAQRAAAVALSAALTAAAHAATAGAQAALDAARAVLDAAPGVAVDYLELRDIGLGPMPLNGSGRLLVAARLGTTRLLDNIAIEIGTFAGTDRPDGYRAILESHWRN

Row | Compound | inhibition
1 | Cc1nnc(NC(=O)Nc2cccc(Cl)c2)s1 | 0%
2 | CCNCC(O)COCC(O)CNCC (configuration not stated) | 0%
3 | CCOC(=O)c1oc2cc(OCC(N)=O)ccc2c(=O)c1-c1ccc(OC)c(OC)c1 | 3%
4 | COc1ccc2c(c1)n([O-])c1c([n+]2=O)CCC1 | 0%
5 | Cc1ccc(NC(=O)C2CCCN(S(=O)(=O)c3cnc[nH]3)C2)cc1C (configuration not stated) | 11%
6 | CCOC(=O)N1CCC(NC(=O)c2ccc3c(c2)N(C)CCS3)CC1 | 6%
7 | Cn1c(SCC(=O)O)nnc1C1CCCCC1 | 1%
8 | Nc1nnc(Cc2ccc(Cl)cc2)s1 | 4%
9 | C=CCn1c(SCC2=C(C(=O)OCC)C(C)NC(=O)N2)nnc1C1CCCCC1 (configuration not stated) | 0%
10 | Cc1cccc(OCC(=O)N2CCN(C(=O)Cc3ccccc3)CC2)c1 | 1%
11 | Cc1occc1C(=O)Nc1cccnc1 | 16%
12 | O=C(CSc1nnnn1-c1ccccc1)Nc1nsc(-c2ccc(Cl)cc2)n1 | 0%
13 | CN(CC(=O)NCCC1=CCCCC1)S(=O)(=O)c1ccc2c(c1)CCC(=O)N2 | 0%
14 | O=C(c1cc(C2CC2)on1)N1CCN(C(c2ccccc2)c2ccccc2)CC1 | 0%
15 | CCOC(=O)C(NC(=O)OC(C)C)(Nc1nccs1)C(F)(F)F (configuration not stated) | 2%
16 | COc1ccccc1C(=O)Nc1ccc(S(=O)(=O)N2CCOCC2)cc1 | 6%
17 | CCOC(=O)C1CCN(C(=O)Nc2ccc3nc(C)c(C)nc3c2)CC1 | 0%
18 | O=C1c2oc3ccccc3c(=O)c2C(c2ccccn2)N1Cc1ccccc1 (configuration not stated) | 13%
19 | CN(C)CCCN1C(=O)C(=O)/C(=C(/O)c2ccncc2)C1c1cccc(Br)c1 (configuration not stated) | 1%
20 | O=P(CCNCc1ccco1)(c1ccccc1)c1ccccc1 | 0%
21 | O=S(=O)(NC1=NCCC1)c1cccs1 | 0%
22 | CC(=O)c1ccc(-c2nc3ccccc3n2C)o1 | 0%
